LmPK inhibitor: blocks Leishmania mexicana pyruvate kinase activity; AID 1721; hit rate 0.37% among 290,000; purified LmPK, Kinase-Glo ATP luminescence, 1 h; Q27686; Potency, µM (top dose mostly 57.5 µM), most hits filed as inhibitors
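In 50 mM imidazole pH 7.2 with 7 mM MgCl2, LmPK (0.1 nM) turned over PEP (0.5 mM) and ADP (0.1 mM) for 1 h at room temperature. Luciferase read-out of ATP.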
Tb PYK inh: blocks Trypanosoma brucei pyruvate kinase; AID 624173; Potency, µM (doses to about 76.8 µM), actives largely listed as inhibitors; TbPYK enzyme, Kinase-Glo Plus ATP luminescence, 45 min; hit rate 0.12% among 410,000; Q57TT1; also: nearly all actives have a fitted effect of over 50% in size
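Assay buffer: 50 mM TEA pH 7.2, 100 mM KCl, 10 mM MgCl2, 0.05% BSA, 0.01% Tween-20. Pyruvate kinase from T. brucei plus substrate met compound, then ADP (130 uM final). Luminescence was read post 45 min RT.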
Giardia FBPA inh: inhibitors of Giardia lamblia fructose-1,6-bisphosphate aldolase; A8B2U2; hit rate 0.71% among 290,000; purified Giardia FBPA; Potency, µM (series often up to 59.6 µM), hits mostly inhibitors; also: nearly all actives have a fitted effect of over 55% in size
Target sequence (A8B2U2 whole entry, looked up): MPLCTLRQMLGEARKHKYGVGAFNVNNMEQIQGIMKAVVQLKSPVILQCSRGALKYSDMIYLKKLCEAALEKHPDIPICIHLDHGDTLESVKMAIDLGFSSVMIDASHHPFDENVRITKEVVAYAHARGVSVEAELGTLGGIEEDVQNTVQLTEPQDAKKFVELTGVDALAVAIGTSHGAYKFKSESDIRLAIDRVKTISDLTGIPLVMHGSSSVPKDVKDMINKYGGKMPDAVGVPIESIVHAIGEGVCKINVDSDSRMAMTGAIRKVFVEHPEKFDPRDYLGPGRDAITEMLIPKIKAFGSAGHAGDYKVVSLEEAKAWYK
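40 nM FBPA preincubated 10 min at RT with compound (up to 57.5 uM final), then substrate plus GAPDH/TPI/NAD/arsenate coupling and diaphorase/resazurin added. Fluorescence read after 20 min at RT, 525/598 nm.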
Cycloheximide cs: counter-screen hit for Shiga toxin inhibitors, cycloheximide. cell reporter, cycloheximide protein synthesis inhibition counterscreen. max response, %. hit rate 12% among 300,000; in the data active = max response mostly above about 13%, no sharp cut-off; inactive = mostly below about 14%; also: read at 38.3 µM for the half of the compounds with a filed dose
RE007 growth inh: less growth of the S. pombe RE007 Vpr strain | S. pombe RE007 Vpr strain, BacTiter-Glo ATP luminescence, 24 h | hit rate 0.21% among 360,000 | Potency, µM (titrated, usually from 92.2 µM), usual class: inhibitors; active = well fitted falling curve with a large enough effect; inconclusive = small, poorly fitted or top-dose-only effect; inactive = no such curve, though single readings can be large or run the other way; also: nearly all actives have a fitted effect of over 50% in size
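Fission yeast RE007 carrying one integrated HIV-1 vpr copy, seeded at OD 0.01 in PMG+AL medium with 23 nL pinned compound. Grown 24 h at 30 degrees; viability read by BacTiter-Glo luminescence after 5 min.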
Shiga inhibitor: blocks Shiga toxin action in Vero cells; Vero cells, Shiga toxin protein synthesis inhibition reporter; inhibition, % at 38.7 µM; hit rate 9.2% among 290,000; in the data active = inhibition mostly above about 28%, no sharp cut-off; inactive = mostly below about 43%
Numbers stand for hits; - = inactive; ? = inconclusive; . = no result shown; [ ] = dose if it differs, or a comment. The entries come from a sample that favours hits as a whole. Unless noted, calls follow the shape of the dose curve; as a rule, active = well fitted curve in the direction sought with a large enough effect; inconclusive = small, poorly fitted or top-dose-only effect, or another doubt; inactive = no such curve, though single readings can be large; an effect the other way counts as inactive or inconclusive.

SMILES	LmPK inhibitor	Tb PYK inh	Giardia FBPA inh	Cycloheximide cs	RE007 growth inh	Shiga inhibitor
Cc1cc(Cl)ccc1NC(=O)CN1CCCC1	-	-	-	-	-	-
CCCn1c(NCc2ccc3c(c2)OCO3)nc2ccccc21	-	-	-	20.5	-	-
Cc1ccc(/C(C#N)=C\c2cn(C)c3ccccc23)cc1	-	.	-	19	.	25
Cc1ccc(S(=O)(=O)CCC(=O)NC2CCCCC2)cc1	.	-	.	.	-	.
CCCCCOc1c(Cl)cc(C(=O)N(Cc2ccc(C)o2)C2CCS(=O)(=O)C2)cc1Cl (centres undefined)	.	-	.	.	.	.
O=C(Nc1ccccc1)c1cnc(N2CCCCC2)c2ccccc12	.	-	.	.	.	.
COc1ccc2[nH]cc(CCNc3nc(-c4ccccc4CN(C)C)nc4ccccc34)c2c1	.	.	-	.	.	.
CCC(Sc1nnnn1C)C(=O)Nc1ccc(C(C)=O)cc1 (centres undefined)	-	-	-	23	-	115
CN1C2CC(OC(=O)C(CO)c3ccccc3)C[C@@H]1[C@H]1OC21 (some centres undefined)	.	.	-	.	.	.
COCCCNC(=S)NNC(=O)c1ccoc1C	-	-	-	-	-	-
Clc1ccccc1N1CCN(Cc2nnc(-c3ccccc3)o2)CC1	.	-	.	.	.	.
Cc1cc(C(=O)Nc2cnn(Cc3ccc(Cl)cc3Cl)c2)no1	-	-	-	15	-	35
CC(=O)c1cccc(NC(=O)NC(C)C2CCCO2)c1 (centres undefined)	-	-	-	-	-	-
CCC1CCCCN1C(=O)CCc1nnc(Cc2cc(OC)ccc2OC)o1 (centres undefined)	-	-	-	54	-	93
O=C(Nc1cccc2cccnc12)C(Cl)(Cl)Cl	.	.	.	-	.	-
COc1cc(/C=N/NS(=O)(=O)c2ccc3ccccc3c2)ccc1OCc1ccc(C(=O)O)cc1	-	-	-	63	-	119
O=C(c1cc(-c2ccc3c(c2)OCO3)on1)N1CCCCC1	-	-	-	25	-	55
COc1ccc(/C=C/c2nc3ccccc3n2Cc2ccc(OC)c(OC)c2)cc1	-	-	-	70	-	57
CC(C)C(=O)Nc1ccc(N2CCN(C)CC2)c(F)c1	-	-	-	22.1	-	-
O=C(Cc1ccc(S(=O)(=O)N2CCOCC2)s1)Nc1ccc2c(c1)CCC2	-	-	-	-	-	-
CC(=O)NC1C(O)C[C@@](O)(C(=O)O)OC1[C@@H](O)C(O)CO (some centres undefined)	.	.	-	.	.	.
COc1ccc(Br)cc1C(=O)Nc1ccc(O)cc1	-	-	-	17.3	-	41.1
COc1ccccc1CNC(=O)Nc1ccc2c(c1)N(C)C(=O)c1ccccc1S2	.	-	.	.	.	.
O=C(CCCOc1ccc(Cl)cc1)N1CCCCCC1	-	-	-	39	-	77
CC(=O)c1ccc(N2CCN(C(=O)CCS(=O)(=O)c3ccc4c(c3)oc(=O)n4C)CC2)cc1	.	-	.	.	.	.
SMILES	LmPK inhibitor	Tb PYK inh	Giardia FBPA inh	Cycloheximide cs	RE007 growth inh	Shiga inhibitor
Cc1ccc(-c2nc(C=Nc3cccc(C)c3)c(O)o2)cc1	-	-	-	-	-	-
Nc1c(CC(=O)O)cccc1C(=O)c1ccccc1	.	-	.	.	.	.
O=C(Nc1ccc(Cl)cc1)OCc1cc(-c2ccccc2Cl)on1	-	-	-	-	-	-
C#CCCCO/N=C1/C[C@@H](O)[C@@H](O)[C@@H]2[C@@H]3C(=O)N(Cc4ccccc4)C(=O)[C@H]3CC[C@H]12	.	.	-[12.9 µM]	.	.	.
Cc1cc(=O)n2[nH]c(-c3ccc(C(C)(C)C)cc3)cc2n1	-	-	-	-	-	-
COCCn1c(C)cc(C(=O)COC(=O)c2ccc3c(c2)NC(=O)CS3)c1C	-	-	-	28	-	66
C/C(=N\NC(=O)c1ccc(O)cc1)c1cccc(NC(=O)c2ccccc2C)c1	-	-	-	25	-	28
CN(C1CCCCC1)S(=O)(=O)c1ccc2c(c1)c(=O)c(C(=O)NCCc1ccc(Cl)cc1)cn2C	.	-	.	.	.	.
CC(=O)c1cccc(NC(=S)NC2CCCCC2)c1	-	-	-	-	-	-
CCOCCCNC(=O)c1ccc2c(c1)OCO2	-	-	-	23.3	-	58.3
CN(C(=O)CSc1nnc(-c2ccccc2F)o1)C1CCCCC1	.	-	.	.	.	.
CSc1ccc(/C=N/NC(=O)c2cccc(O)c2)cc1	8.9µM	-	-	27	-	-
Cc1ccc(C(=O)NCC(=O)NCCCc2ccccc2)s1	-	-	-	-	-	-
CSc1ccc(-c2nnn(Cc3ccccn3)n2)cc1	-	-	-	19	-	79
N/C(=N\OC(=O)CCCOc1ccccc1)c1ccccc1	-	-	-	23	-	-
Cc1ccc(C(=O)c2cn(Cc3ccccc3)c3nc(C)ccc3c2=O)cc1	.	-	.	.	.	.
O=C(/C=C/c1ccc2c(c1)OCO2)NCCSCc1cccc(Cl)c1	-	-	-	21.3	-	-
CC(C)=CCC/C(C)=C/CO/N=C1/C[C@@H](O)[C@@H](O)[C@@H]2[C@@H]3C(=O)N(C(C)(C)C)C(=O)[C@H]3CC[C@@H]12	.	.	-[12.9 µM]	.	.	.
CCc1ccc(OCC(=O)NC(=S)Nc2cccc(CO)c2)c(Br)c1	-	-	-	22	-	-
O=C(CSc1nc2ccccc2o1)N1c2ccccc2Sc2ccccc21	-	-	-	-	-	-
N/C(=N\OC(=O)CCCOc1ccc(Cl)cc1Cl)c1ccncc1	-	-	-	-	-	-
Cc1ccc(NC(=O)c2ccc3c(c2)CCN3S(C)(=O)=O)cc1C	-	-	-	29.3	-	31.4
CC(=O)Nc1cccc(C(=O)N(CCc2ccccc2)Cc2ccccc2)c1	-	-	.	28	-	-
Cc1ccc(SCC(=O)Nc2ccc(N3CCN(C)CC3)c(F)c2)cc1	-	-	-	48.1	-	89.8
O=C1OCCC/C1=C\c1ccc2c(c1)OCO2	-	-	-	-	.	-
SMILES	LmPK inhibitor	Tb PYK inh	Giardia FBPA inh	Cycloheximide cs	RE007 growth inh	Shiga inhibitor
Cc1cccc2c(=O)c(C(=O)NCCc3ccccc3)c[nH]c12	-	-	-	-	-	.
CN(C)c1ccc(C2CC(c3ccccc3)=Nc3nc(-c4ccccc4)cn32)cc1 (centres undefined)	-	.	-	31	.	-
COc1ccccc1NC(=O)c1cccc(S(=O)(=O)N2CCCCCC2)c1	.	-	.	.	.	.
CCSc1nnc(NC(=O)COc2ccccc2[N+](=O)[O-])s1	-	-	-	62.4	-	184.6
OC1c2ccccc2-c2nc3ccccc3cc21 (centres undefined)	.	.	-	.	.	.
CNc1nc(C#N)nc(Nc2ccccc2)n1	.	.	-	.	.	.
COC(=O)C(CC(C)C)NS(=O)(=O)c1ccccc1Br (centres undefined)	.	.	-	-	.	-
COc1ccc(Cl)cc1NC(=O)CSc1nc(=O)[nH]c2c1CCC2	.	-	.	-	.	-
C/C(=N\NC(=O)c1c(Br)c(C)nn1C)c1cccc(NC(=O)c2ccccc2F)c1	-	-	-	21	-	66
C/C(=N\N1CCN(c2ccc(Cl)cc2)CC1)c1cccc([N+](=O)[O-])c1	-	-	-	-	-	-

Source: PubChem BioAssay (National Center for Advancing Translational Sciences (NCATS))
